# Assay outcomes (PubChem)
# IL1B secr inh: qHTS for Inhibitors of Inflammasome Signaling: IL-1-beta AlphaLISA Primary Screen | THP-1 LPS/ATP IL-1B secretion, AlphaLISA, 16 h; active compounds read low | activity change, % at 57.5 µM | hit rate 4.7% among 360,000; in the data active = activity change below about -50%; inconclusive = mostly about -30% to -49%; note: % is set by controls: 0 for no effect and ±100 for the full control effect
#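 THP-1 cells pretreated 1 hr with compounds (up to 57.5 uM final), then stimulated with LPS (250 ng/mL final) plus ATP (1.25 mM final); secreted IL-1B measured by AlphaLISA after 16 hr, decreased signal indicating inhibition.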
# DRD3 agonist: qHTS of D3 Dopamine Receptor Agonist: qHTS; D(3) dopamine receptor (Homo sapiens), P35462; AID 652048, 2013; max activation, %; D3R DiscoveRx beta-arrestin cells, luminescence, 90 min; hit rate 0.58% among 410,000; in the data active = max activation above about 30%; note: 0% is about no effect
#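 Agonist mode: compounds and dopamine controls were applied to plated cells for 90 min at 37 degrees C after an overnight attachment at 1500 cells/well. Luminescent read-out followed 30 - 60 minutes at room temperature with DiscoveRx detection reagent.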
# ClpP mod: qHTS Assay for Activators of ClpP | Potency, µM (top dose mostly 57.5 µM), inactives show at the highest dose activity change, negative = active | purified B. subtilis ClpP, FRET peptide cleavage, 20 min | AID 651965, 2013 | hit rate 1.9% among 340,000; active = well fitted falling curve with a large enough effect; inconclusive = small, poorly fitted or top-dose-only effect; inactive = no such curve, though single readings can be large or run the other way; note: potency is the fitted concentration of half-maximal effect; the source files actives as falling curves though it sought activators and does not explain the sign; nearly all actives have a fitted effect of over 65% in size
#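 Purified B. subtilis ClpP, 10 microg/mL final in Tris/HCl pH8 with KCl, BSA, glycerol and Tween-20, cleaved an Abz/nitrotyrosine-quenched decapeptide. Fluorescence (ex 320, em 430) was read at 0 and 20 min at room temperature. Delta was normalized to 5.8 microM ADEP and DMSO/no-enzyme controls.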
# TDP1 cell CPT: qHTS for Inhibitors of human tyrosyl-DNA phosphodiesterase 1 (TDP1): qHTS in cells in presence of CPT; hit rate 12% among 420,000; chicken DT40 Tdp1-/-;hTDP1 cells + 20 nM CPT, ATP luminescence, 48 h; AID 686979, 2013; Potency, µM (series often up to 46.2 µM), inactives show top-dose activity change, negative = growth inhibition, usual class: inhibitors; note: potency is the fitted concentration of half-maximal effect; % is set by controls: 0 for no effect and ±100 for the full control effect; nearly all actives have a fitted effect of over 55% in size
#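 Chicken DT40 Tdp1-/- cells stably complemented with human TDP1 were seeded at 400 cells/well in medium containing 20 nM camptothecin, exposed to pin-transferred compounds, and grown at 37 °C for at least 48 hr. Viability was read as ATP luminescence.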
# DRD3 antagonist: qHTS of D3 Dopamine Receptor Antagonist: qHTS; D(3) dopamine receptor (Homo sapiens), P35462; D3R cells, DiscoveRx beta-arrestin luminescence, antagonist mode; active compounds read low; max response, negative = inhibition, %; hit rate 2.5% among 360,000; AID 652054, 2013; in the data active = max response below about -50%; inconclusive = no clear call, values can overlap the other calls; note: % is set by controls: 0 for no effect and ±100 for the full control effect
#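 Cells plated overnight at 1500 cells/well, then exposed to library compounds with dopamine controls for 90 minutes at 37 degrees C. DiscoveRx reagent added for 30–60 minutes at room temperature; luminescence read, quantitative HTS format.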
# DT40 TDP1 no CPT: qHTS for Inhibitors of human tyrosyl-DNA phosphodiesterase 1 (TDP1): qHTS in cells in absence of CPT; DT40 Tdp1-/- hTDP1 cells, no CPT, ATP luminescence, 48 h; Potency, µM (doses to about 46.2 µM), for inactives: top-dose activity change, negative = growth inhibition, usual class: inhibitors; hit rate 15% among 420,000; AID 686978, 2013; note: potency is the fitted concentration of half-maximal effect; % is set by controls: 0 for no effect and ±100 for the full control effect; nearly all actives have a fitted effect of over 55% in size
#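 Camptothecin absent (DMSO only). Human TDP1-complemented DT40 knockout cells, 400 cells/well, 37 °C for minimum 48 hr; ATP measured via CellTiter-Glo, 30 min dark incubation, luminescence.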
# Active calls of the source: *; ? = inconclusive; · = no result given. Shown are actives, neighbours in structure and some others; about 21% of the full set was active somewhere. Unless noted, calls come from the whole dose curve; as a rule, active = well fitted inhibition curve with a large enough effect; inconclusive = small, poorly fitted or top-dose-only effect; inactive = flat fitted curve, though single readings scatter.
SMILES,IL1B secr inh,DRD3 agonist,ClpP mod,TDP1 cell CPT,DRD3 antagonist,DT40 TDP1 no CPT
CCN(CC)c1ccc(NC(=O)CN2C(=O)c3cccnc3Oc3ccccc32)c(C)c1,·,-9,-9%,16µM*,·,16µM*
CC(C)(C)N1C(=O)c2ccc(C(=O)Nc3ccc(O)cc3)cc2C1=O,?,-3,-4%,?,-18,16µM*
CC(=O)N(C)C1=C(N2CCOCC2)C(=O)c2ccccc2C1=O,-94*,-33,6%,0.18µM*,-57*,0.16µM*
CC(=O)CCC(=O)N1CCCC(CNC(=O)c2ccc(-c3ccccc3)cc2)C1 (centres undefined),-16,-3,1%,?,0,?
Cc1ccc(CCNC(=O)CC(C)CC2=NS(=O)(=O)c3ccccc3N2)cc1 (centres undefined),-5,5,-1%,-26%,3,10%
CC(C)c1ccc(NC(=O)CNS(=O)(=O)c2ccc(F)cc2)cc1,38,9,1%,16µM*,9,12µM*
CC1CCCN(S(=O)(=O)c2ccc(C(=O)Nc3nnc(-c4ccccn4)o3)cc2)C1 (centres undefined),14,-2,-2%,?,-8,21µM*
CC1CCCN(S(=O)(=O)c2ccc(C(=O)Nc3nnc(-c4ccccc4Cl)o3)cc2)C1 (centres undefined),17,4,-2%,2.9µM*,20,6.5µM*
CC(=O)c1c(C)[nH]c(C(=O)OCC(=O)c2ccc(Br)cc2)c1C,23,3,2%,?,28,18µM*
Cc1ccc(CCNC(=O)c2cc(-c3ccncc3)nc3ccc(S(=O)(=O)N4CCOCC4)cc23)cc1,41,3,3%,?,8,?
CCCCC(=O)Nc1ccc(OCc2cc(=O)n3c(C)csc3n2)cc1,·,1,-24%,?,·,?
COc1ccc(OC)c(Nc2ncnc3c2nc2n3CCCC2)c1,·,5,-2%,9.2µM*,·,?
Cc1ccc(-c2cc(NC(=O)C(C)Oc3ccc(C)c(C)c3)on2)cc1 (centres undefined),·,-15,-7%,?,·,?
COCC(=O)N1CCC2(CC1)CN(c1ccncc1)C2,·,·,·,5%,·,4%
O=C(CCN1C(=O)COc2ccccc21)NCCCN1CCc2ccccc2C1,1,-26,-2%,2%,-93*,-2%
CCOc1ccc(C(=O)NC(=S)Nc2ccccc2N2CCCCC2)cc1[N+](=O)[O-],2,-2,-5%,18µM*,-15,?
CCOC(=O)c1c(C)sc2c1N(C(=O)CN(CC)CC)c1ccccc1S2,-11,5,3%,?,-18,21µM*
CCCS(=O)(=O)N1CCC(C(=O)NCCN2CCC(Cc3ccccc3)CC2)CC1,4,5,1%,-20%,-57*,-25%
CCCCn1c(N)c(N(Cc2ccccc2OC)C(=O)CCSC)c(=O)[nH]c1=O,3,3,-1%,7%,10,-1%
Cc1cc(CN2CCC(N3CCC(C(=O)NC4CC4)CC3)CC2)cc(C)c1O,-6,-2,1%,-10%,21,4%
COc1ccc(N2CCN(c3ncnc4c3cnn4-c3ccc(C)cc3C)CC2)cc1,20,12,-6%,?,9,12µM*
CC1=C(C(=O)OC(C)C)C(c2cn(-c3ccccc3)nc2-c2cccs2)NC(=O)N1 (centres undefined),14,1,-12%,?,3,23µM*
O.O.O.O.O.O.O.O=S(=O)([O-])[O-].[Co+2],·,-13,·,-23%,·,-17%
Cc1cccc(C)c1OCC(=O)OC/C(O)=C(\C#N)c1nc2ccccc2[nH]1,-28,7,-9%,?,11,21µM*
COc1ccc(C2CC(c3ccccc3)=NN2S(=O)(=O)c2ccccc2)cc1 (centres undefined),0,5,-2%,7.3µM*,31,4.6µM*
SMILES,IL1B secr inh,DRD3 agonist,ClpP mod,TDP1 cell CPT,DRD3 antagonist,DT40 TDP1 no CPT
CC1CC2OC2CC1COC(=O)C1CC2OC2CC1C (centres undefined),17,-12,·,16µM*,8,?
CCOC(=O)c1sc2ccc(S(=O)(=O)N3CCOCC3)cc2c1N,-9,0,-7%,?,-6,-25%
CCOC(=O)CNC(=O)C1CCCCC1,·,·,2%,-7%,·,0%
O=C(NCCc1ccc(Cl)cc1)c1c2c(nc3ccccc13)C(=O)N(C1CCCCC1)C2,·,0,-13%,15µM*,·,15µM*
COc1ccc(S(=O)(=O)NCc2cccn2Cc2cccc(C)c2)cc1OC,·,3,1%,?,·,?
COc1ccc(NC(=O)C2CCN(S(=O)(=O)c3cccs3)CC2)cc1OC,41,2,0%,?,1,?
COc1cc(O)c(C(CCN2CCCC2)c2cc(OC)c(OC)c(OC)c2)c(OC)c1 (centres undefined),32,1,0%,-14%,-1,?
O=C(NCCN1CCN(c2ccccc2)CC1)C1CCN(S(=O)(=O)N2CCOCC2)CC1,7,63*,0%,?,-4,-29%
O=C(CSc1nc(-c2ccccc2)c(-c2ccccc2)o1)N1CCCCC1,-27,1,4%,?,19,?
CC1CN(CCCCOc2cccc(Oc3ccccc3)c2)CC(C)O1 (centres undefined),-67*,-13,-1%,?,?,?
